Activity calls are given as the source filed them. The rule behind the calls is not given here.
Experiment: qHTS Assay for Inhibitors of Influenza NS1 Protein Function: SAR Using NS1 and pYES strains
Conditions: yeast NS1-expressing strain growth, OD at 60 h; stronger effect = higher value
Description: Influenza is a world-wide public health problem and emerging forms of the virus have the potential to cause a pandemic of equal or greater magnitude to the outbreaks recorded in 1918, 1957 or 1968. Vaccine development is proceeding and there also exist two classes of anti-influenza compounds. However these therapeutic modalities are neither fully effective nor widely enough available to fulfill global needs. In addition their potential usefulness against newly emergent strains is not known. Efforts are needed to develop novel agents against influenza virus, including broad-spectrum agents. Identification of small molecules that inhibit NS1 function either directly or by interfering with specific cellular pathways may be a key to increasing our defense against the virus.
We have miniaturized and optimized a cell based assay in which NS1 from influenza A is expressed in the budding yeast S. cerevisiae. NS1 is a multi-functional protein that counters the host innate immune response and facilitates viral versus cellular gene expression. Expression of NS1 causes a pronounced slow growth phenotype in yeast due to its intrinsic molecular activities. Small molecules that suppress the slow growth phenotype can be identified by a straightforward growth recovery assay using optical density (OD) as the measurement. The same yeast strain not expressing NS1 was used as positive control in the yeast growth recovery assay.
Hits resulting from the primary screen and other follow-up screens, were tested using the same yeast strain that was used in the primary assay (NS1) but as control, were compared to a strain that lacks NS1 (pYES).
NIH Chemical Genomics Center [NCGC]
NIH Molecular Libraries Probe Centers Network [MLPCN]
Assay Submitter (PI): Daniel Engel, University of Virgina
Strain 9526-6-2 (MATa his3Delta1 leu2Delta0 lys2Delta0 ura3Delta0 pdr1::KanMX4 pdr3::KanMX4) was a gift from Dan Burke. It was derived by tetrad dissection from two parent strains that had been modified by one step gene replacements. The pdr1::KanMX4 was constructed in BY4741 (MATa his3Delta1 leu2Delta0 met15Delta0 ura3Delta0) and the pdr3::KanMX4 was constructed in BY4742 (MATalpha his3Delta1 leu2Delta0 met15Delta0 ura3Delta0). PCR-mediated one-step gene replacements, matings and tetrad dissections were performed as described previously.[i] The strain 9526-6-2/pYES-NS1 was generated by transformation of 9526-6-2 with the plasmid pYES-NS1 and maintained on synthetic complete medium (SC) lacking uracil. For growth experiments and library screening, a single transformed colony was grown overnight, and the cell number was determined by using a Coulter counter (Beckman Coulter Corp.). The cells were diluted to 5 x 10^5 cells/mL in SC lacking uracil and containing raffinose and 2% galactose. A portion of this culture was added to preplated test compounds such that the final dimethyl sulfoxide (DMSO) concentration was 1%. Optical density readings at 600 nm (OD600) were taken using a Thermomax microplate reader (Molecular Devices).

Row | Structure (SMILES) | OD (growth)
1 | Cc1ccc(-n2nc(C)c3c(-c4ccc(O)c(O)c4)c(C#N)c(N)nc32)cc1C | 0.515 (active)
2 | Cc1nn(-c2ccc(Cl)cc2)c2nc(N)c(C#N)c(-c3ccc(O)c(O)c3)c12 | 0.384 (active)
3 | COc1cc(-c2c(C#N)c(N)nc3c2c(C)nn3-c2ccc(F)cc2)ccc1O | 0.396 (active)
4 | COc1cc(-c2ccnc3c2c(C)nn3-c2cccc(C(F)(F)F)c2)ccc1O | 0.366 (active)
5 | COc1cc(-c2ccnc3c2c(C)nn3-c2ccc(C(F)(F)F)cc2)ccc1O | 0.46 (active)

Same assay, conditions: yeast NS1-expressing strain growth, OD at 60 h; measured here: pYES control strain growth; stronger effect = higher value

Row | Structure (SMILES) | OD (growth)
6 | Cc1ccc(-n2nc(C)c3c(-c4ccc(O)c(O)c4)c(C#N)c(N)nc32)cc1C | 0.536
7 | Cc1nn(-c2ccc(Cl)cc2)c2nc(N)c(C#N)c(-c3ccc(O)c(O)c3)c12 | 0.572
8 | COc1cc(-c2c(C#N)c(N)nc3c2c(C)nn3-c2ccc(F)cc2)ccc1O | 0.591
9 | COc1cc(-c2ccnc3c2c(C)nn3-c2cccc(C(F)(F)F)c2)ccc1O | 0.551
10 | COc1cc(-c2ccnc3c2c(C)nn3-c2ccc(C(F)(F)F)cc2)ccc1O | 0.56

Reference: PubChem BioAssay AID602452 (National Center for Advancing Translational Sciences (NCATS), 2012)
